Measurements reported in PubChem BioAssay (NCI).
This is part of a sample that, as a whole, favours compounds with a hit. Of some 79,000 tested, about 15% had one in any assay. Cut-off read from the data, not from the text of the source: active = growth inhibition above about 70%; inactive = the rest.

Assays:
[1] = NCI Yeast Anticancer Drug Screen. Data for the rad50 strain (AID 155);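 note: 0% = growth of vehicle-only cultures of the same strain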; conditions: S. cerevisiae rad50 strain growth inhibition; at 50.0 µM; hits give high values
In short: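 A DNA repair-deficient yeast mutant serves as the test organism; compound-induced growth inhibition is calculated against vehicle-treated cells.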

[2] = NCI Yeast Anticancer Drug Screen. Data for the mec2-1 strain (AID 157); conditions: S. cerevisiae mec2-1 strain, at 50.0 µM, hits give high values
In short: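 Compounds were applied to mec2-1 yeast cells. Their growth was then compared with that of vehicle-treated cultures to give growth inhibition.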

[3] = NCI Yeast Anticancer Drug Screen. Data for the sgs1 mgt1 strain (AID 161);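 note: 0% = growth of cultures given vehicle only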; conditions: S. cerevisiae sgs1 mgt1 strain, at 50.0 µM, hits give high values
In short: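 Compounds are added to genetically altered yeast, and growth is compared with cultures given vehicle alone to give percent inhibition.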

[4] = NCI Yeast Anticancer Drug Screen. Data for the cln2 rad14 strain (AID 165);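 note: 0% = growth equal to vehicle treated cultures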; conditions: S. cerevisiae cln2 rad14 strain, at 50.0 µM, hits give high values
In short: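 Strain: cln2 rad14 yeast, altered in cell cycle control and DNA damage repair. Read-out: growth inhibition vs vehicle.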

[5] = NCI Yeast Anticancer Drug Screen. Data for the bub3 strain (AID 167); conditions: S. cerevisiae bub3 mutant strain, at 50.0 µM, hits give high values
In short: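 Inhibition values come from growth of compound-treated mutant yeast normalised to vehicle-treated controls.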

[6] = NCI Yeast Anticancer Drug Screen. Data for the mlh1 rad18 strain (AID 175); conditions: S. cerevisiae mlh1 rad18 strain growth inhibition; at 50.0 µM; hits give high values
In short: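 A repair-deficient yeast strain is exposed to test compound, and growth is scored relative to vehicle-treated controls.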

Measured: growth inhibition

O=C(O)CCC(=O)CC1CCCCC1
inactive: [1] 36.3% | [2] 15.9% | [3] 10.2% | [4] 39.1% | [5] -8.45% | [6] 28.2%

COc1ccccc1Nc1n[nH]c(=S)s1
inactive: [1] 11.5% | [2] -5.9% | [3] 58.5% | [4] 16.9% | [5] 14.1% | [6] 5.05%

CCC(=O)Oc1ccc(C(=O)O)cc1
inactive: [1] 6.2% | [2] -10% | [3] -12.1% | [4] -39.5% | [5] -26.5% | [6] 1.45%

CCCCC/C(=N\Nc1ccc([N+](=O)[O-])cc1[N+](=O)[O-])c1ccc(-c2ccccc2)cc1
inactive: [1] 13.9% | [2] 6.05% | [3] -6.9% | [4] 19.1% | [5] -5.95% | [6] 0.6%

CC1CN(C(=O)OCC23COC4(C)CCC(C)(OC2)N34)CC(C)O1 (stereo unspecified)
inactive: [1] 2.6% | [2] -18% | [3] 6.9% | [4] 13.4% | [5] -0.7% | [6] 5.75%

O=C1c2c(O)cccc2C(C(=O)CCCCC(=O)C2c3cccc(O)c3C(=O)c3c(O)cccc32)c2cccc(O)c21
inactive: [1] 1.75% | [2] 15.2% | [3] 27.3% | [4] 17.1% | [5] 17.2% | [6] 1.05%

CC1(C)CC(O)=CC(=O)N1
inactive: [1] 15.9% | [2] -5.75% | [3] -3.85% | [4] 11.7% | [5] 10.3% | [6] 4.45%

CSc1ncc(CO)c(NC(C)(C)C)n1
inactive: [1] 2.65% | [2] 5.7% | [3] 0.55% | [4] -19.8% | [5] -0.75% | [6] 10.5%

CC(SC(=S)N1CCOCC1)c1cc2oc(=O)n(C)c2cc1Cl (stereo unspecified)
inactive: [1] 2.4% | [2] 7.95% | [3] 8.35% | [4] -5.15% | [5] 24.8% | [6] 20.5%

O=C(O)C(Cc1cccs1)(Cc1cccs1)C(=O)O
inactive: [1] -9% | [2] -4.6% | [3] -2.9% | [4] -18.7% | [5] -9.75% | [6] -2.2%

CCOC(=O)/C(Cc1ccccc1[N+](=O)[O-])=N/O
inactive: [1] 6.7% | [2] 2.85% | [3] 8.65% | [4] -13.4% | [5] 12.3% | [6] 26.6%

CCOC(=O)c1[nH]n(-c2ccccc2)c(=O)c1C=NC(C)=S
inactive: [1] -32.2% | [2] -25.6% | [3] -16.6% | [4] 7.1% | [5] -12% | [6] -18.9%

CC[Si](CC)(CC)[Si](c1ccccc1)(c1ccccc1)c1ccccc1
inactive: [1] 42.1% | [2] 32% | [3] 17.1% | [4] 8.8% | [5] -17.4% | [6] 48.8%

CNc1nc(=S)nc(-c2ccccc2)s1
inactive: [1] 11.7% | [2] 13.3% | [3] 11.3% | [4] -8.45% | [5] 11.8% | [6] -9.6%

CC(C)(C#N)CCCS(C)(=O)=O
inactive: [1] -7.75% | [2] -4.35% | [3] -4% | [4] -9.25% | [5] -12.6% | [6] -2.65%

COc1ccc(C(O)c2ccccn2)cc1 (stereo unspecified)
inactive: [1] -13.1% | [2] -35.9% | [3] -24% | [4] -34.8% | [5] -62.7% | [6] -18.7%

O=C(COCC(=O)N/N=C/c1ccc(O)cc1)N/N=C/c1ccc(O)cc1
inactive: [1] -10.4% | [2] 22.2% | [3] 31.8% | [4] -11.9% | [5] 18.1% | [6] 26.3%

N#CC(C#N)=CNC(=S)Nc1ccc(Cl)c(Cl)c1
inactive: [1] 44.1% | [2] 39.7% | [3] 47.6% | [4] 37.7% | [5] 36% | [6] 62.5%

CC(=O)Nc1cccc2ccc([N+](=O)[O-])cc12
inactive: [1] 13.1% | [2] 0.9% | [3] -3.8% | [4] 16.4% | [5] -5.7% | [6] 7.85%

O=C(/C=C\c1ccccc1)OC(c1ccccc1)c1ccc(Br)cc1 (stereo unspecified)
inactive: [1] 17.9% | [2] 6.25% | [3] 14.1% | [4] -3.95% | [5] -3.4% | [6] 8%

CCCCCCCCC(C)c1cccc(C(C)CCCCCCCC)c1O (stereo unspecified)
inactive: [1] 33% | [2] 14.6% | [3] 10.5% | [4] 22.2% | [5] 14.8% | [6] 2.6%
